Results on 40 compounds are retold here after PubChem BioAssay (Tox21).

The structures appear in SMILES notation. Inconclusive results are not listed. Entries that show only a call come without a potency. Calls of active or inactive are those of the source. Calls come from the whole dose curve; as a rule, active = well fitted cell-killing curve with a large enough effect in the repeat runs; inconclusive = weak or mixed curves, or effect the other way; inactive = flat fitted curve, though single readings scatter.
Potency is the fitted concentration of half-maximal effect.

The assay in a line: qHTS assay to identify small molecule antagonists of the constitutive androstane receptor (CAR) signaling pathway - cell viability counter screen (AID 1224837). Note: nearly all actives have a fitted effect of over 45% in size. The following applies: HepG2-CYP2B6-hCAR viability, CellTiter-Fluor, 23 h, co-treated with 50 nM CITCO; series mostly up to 92.4 µM. The text has this:
National Center for Advancing Translational Sciences [NCATS]
NIH Chemical Genomics Center [NCGC]
U.S. Environmental Protection Agency [EPA]
National Institutes of Environmental Health Sciences [NIEHS]
National Toxicology Program [NTP]
U.S. Food and Drug Administration [FDA]
The constitutive androstane receptor (CAR) is a nuclear receptor which regulates multiple drug metabolizing enzymes (DMEs) and transporters. Activating CAR will generally increase the transcription and subsequent translation of CYP2B6 and CYP3A4. These two DMEs represent about 50% of the drug metabolizing potential in the body. When CAR is deactivated, the metabolizing potential in the body will decrease, subsequently increasing the toxicity in the body or lowering the therapeutic potential of a pro-drug. Recently, there have also been studies performed indicating CARs role in energy metabolism and cancer therapy. Therefore, inhibiting CARs activity could have a potential effect on diabetes and cancer. Identifying environmental toxins and compounds which modulate CAR, through the use of the Tox21 10K compound collection, will be an important step in determining the toxicity and potential therapeutic effects these factors will have on the human body. To differentiate true CAR antagonists from cytotoxic substances, the assay is multiplexed with a cell viability assay.
Tox21 Assay Protocol Summary:
A double-stable (hCAR and CYP2B6-2.2kb) transfected cell line, derived from human hepatoma (HepG2) cells, was utilized for the duration of the quantitative high-throughput screens. The HepG2-CYP2B6-hCAR cells were dispensed at 2500 cells/4 uL/well in 1536-well white solid bottom plates using a Multidrop Combi. After the assay plates were incubated at 37 C/5% CO2 for 4 hrs, 23 nL of compounds at 15 concentrations (from 5-48 columns) or positive control (from 1 to 4 columns) were transferred to the assay plates using a Pintool station. One uL of CITCO (final concentration = 50 nM) was added, using a Flying Reagent Dispenser, inside each well. After a 23 hr incubation period at 37 C/5% CO2, 1 uL of CellTiter-Fluor reagent was added into each well of the assay plates using a Flying Reagent Dispenser. The fluorescence intensity in the plates was then measured using a ViewLux plate reader.
With `Cc1ccc([N+](=O)[O-])[c]2c1[O][Hg]2`, the Potency was 6.68 µM (active).
Take `CCCCC(CC)COC(=O)c1ccccc1C(=O)OCC(CC)CCCC` (stereo not given): the Potency result was “inactive”.
Consider `CCN(CC)Cc1nccn1-c1ccc([N+](=O)[O-])cc1C(=O)c1ccccc1Cl`, for which the Potency was 26.6 µM (active).
The result for `C=CCOC(=O)c1ccccc1N` reads “inactive”; that for `CC(C)Br`, “inactive”; that for `Clc1ccc(C(Cl)(Cl)Cl)cc1Cl`, “inactive”.
The result for `CCOP(=O)(Sc1ccccc1)Sc1ccccc1` reads “inactive”.
The result for `NC(=O)C(Cl)Cl` reads “inactive”; that for `Oc1cccc(Cl)c1Cl`, “inactive”; that for `ClCBr`, “inactive”.
Turning to `CCOC(=O)Cc1ccccc1`, the Potency entry was “inactive”.
The result for `O=C(Nc1ccc(F)cc1F)c1cccnc1Oc1cccc(C(F)(F)F)c1` reads “inactive”; that for `CNC(=O)CSP(=O)(OC)OC`, “inactive”.
`Oc1ccc(Cl)c(Cl)c1`: the Potency entry is “inactive”.
In the case of `CNN`, the Potency entry was “inactive”.
The result for `ClSC(Cl)(Cl)Cl` reads “inactive”; that for `COc1ccc(Cc2nccc3cc(OC)c(OC)cc23)cc1OC`, “inactive”; that for `BrCCCBr`, “inactive”.
The result for `CCNc1nc(NC(C)C(C)C)nc(SC)n1` (stereo not given) reads “inactive”; that for `CSC(C)(C)/C=N/O`, “inactive”.
The result for `CCCCCCCc1ccc(O)cc1` reads “inactive”; that for `CC(Cl)CCl` (stereo not given), “inactive”; that for `O=[N+]([O-])[O-].[Tl+]`, “inactive”.
With `Nc1c(Cl)c(Cl)c(Cl)c(Cl)c1Cl`, the Potency result was “inactive”.
With `CC#C[C@]1(O)CC[C@H]2[C@@H]3C[C@H](C)C4=CC(=O)CC[C@]4(C)[C@H]3CC[C@@]21C`, the Potency entry was “inactive”.
The result for `C1=CCC=C1` reads “inactive”.
The result for `O=C1C(Cl)=C(Cl)C(=O)C(Cl)=C1Cl` reads “inactive”; that for `CC(C)N(C(=O)SC/C(Cl)=C/Cl)C(C)C`, “inactive”.
The result for `COC(=O)C(C)N(C(=O)c1ccco1)c1c(C)cccc1C` (stereo not given) reads “inactive”.
For the compound `CC(=O)[O][Pb]([c]1ccccc1)([c]1ccccc1)[c]1ccccc1`, the Potency is 7.7 µM (active).
The result for `CCCCn1cc[n+](C)c1` (tested in a mixture with another compound) reads “inactive”.
The result for `CCCCc1ccccc1` reads “inactive”.
Regarding `CN1C(=O)[C@@H](NC(=O)c2cc3ccccc3[nH]2)N=C(c2ccccc2)c2ccccc21`, the Potency entry is “inactive”.
The result for `COc1ccc2c(c1OC)C(=O)O[C@@H]2[C@H]1c2cc3c(cc2CCN1C)OCO3` reads 7.62 µM (active); that for `CCC(C)c1cccc(C(C)CC)c1O` (stereo not given), “inactive”; that for `C[C@@H]1CC2=CC(=O)CC[C@@H]2[C@H]2CC[C@@]3(C)[C@@H](CC[C@]3(C)O)[C@@H]21`, “inactive”.
The result for `Cc1ccn2nc(S(=O)(=O)Nc3c(F)cccc3F)nc2n1` reads “inactive”.
The result for `O=c1c2ccccc2c(=O)c2c1cc(Cl)c1[nH]c3c([nH]c12)c(Cl)cc1c(=O)c2ccccc2c(=O)c13` reads “inactive”.
For `O=C(CCCCl)c1ccc(F)cc1`, the Potency entry was “inactive”.
The result for `O=[N+]([O-])c1cc(C(F)(F)F)c(Cl)c([N+](=O)[O-])c1Nc1ncc(C(F)(F)F)cc1Cl` reads 15.4 µM (active).
